The values that follow come from PubChem BioAssay (NCI).

SMILES strings stand for the structures. Compounds without any hit were thinned out: in the full panel of roughly 83,000, 20% have a hit.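 Testing used 96-well plates and a 48-hour single-concentration exposure. Example: -40 means 40% of the starting cells died.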 Unmarked numbers belong to inactive results. Activity calls are given as the source filed them. The calls were made as follows: active = growth percent below 10; inactive = the rest.

The assay concerns MDA-MB-468 breast. The experiment in a line: NCI-60 one-dose screen, 48 h (100 = growth as untreated, 0 = no growth, -100 = all killed). The following applies: 10 µM unless noted.
Regarding `COc1ccc(-c2cc(-c3ccc(OC)c(OC)c3)nc(SCCCC(=O)NO)n2)cc1`, the growth was -30.7% (active). In the case of `Cc1ccc(C(=NN=C(N)N)c2ccc(C)cc2)cc1` it was -42.5% (active). Take `COc1cc(/C=C/C(=O)c2c(C)oc3nc[nH]c(=O)c23)cc(OC)c1OC`: the growth is 64.3%.

Take `CC1=C2[C@@H](CC1)[C@]1(C)O[C@@](c3ccccc3)(C[C@H]1OC(=O)CO)[C@H]2OC(=O)/C=C/c1ccccc1`: the growth was 91.1%. In the case of `CC[C@H](Nc1nc(N)nc(C)c1C#N)c1nc2cccc(NCc3ccc(C(=O)NO)cc3)c2c(=O)n1-c1ccccc1` it was 3.26% (active); in that of `S=c1[nH]nc(-c2cc3ccc2CCc2ccc(cc2)CC3)n1-c1ccccc1`, 109%; in that of `CCSCC1CC(O)(c2ccccc2)C(c2ccccc2)C(c2ccc(Cl)cc2)O1` (configuration not stated), 35.9%. Next, `[O-][N+](=Nc1cccc(Cl)c1)c1cccc(Cl)c1`: -25% (active); `Cc1cc(N2CCCCC2)nc(NC2CCCC(Nc3ccnc4cc(Cl)ccc34)C2)n1` (configuration not stated): -77.6% (active). `COc1ccc(/C=N/Nc2nc(N/N=C/c3ccc(OC)cc3O)nc(N3CCOCC3)n2)c(O)c1`: the growth is 63.1%. In the case of `O=C(O)c1ccccc1NCc1ccco1` it was 95%; in that of `O=C(CCN1CCCCC1)c1ccc2ccccc2c1`, 92.1%; in that of `O=C(N/N=C/c1ccc(Cl)cc1)c1ccc(C(F)(F)F)nc1Nc1cccc(C(F)(F)F)c1`, 16.7%.

As for `CCS(=O)(=O)c1ncnc2nc[nH]c12`, the growth is 105%. Regarding `COc1ccc(Cn2nc3c(c2-c2cc(OC)c(OC)c(OC)c2)-c2oncc2CC3)cc1`, the growth is 27.8%.

Regarding `CS(=O)(=O)c1ccc(-c2cc3c(oc2=O)-c2ccccc2OC3O)cc1` (configuration not stated), the growth was 91.6%. In the case of `COc1cc(C(=O)Oc2ccccc2OC(=O)c2cc(OC)c(OC)c(OC)c2)cc(OC)c1OC` it was 105%; in that of `Cn1cc(-c2csc(-c3cn(CCN)c4ccccc34)n2)c2cccnc21`, 23.2%. Next, `Cc1[nH]nc2c(=S)[nH]c(=O)[nH]c12`: 101%; `CC[C@@H](C)/C=C(C)/C=C/C(=O)c1c(O)c(-c2ccc(OC(=O)[C@@]34CC[C@@](C)(C(=O)O3)C4(C)C)cc2)cn(O)c1=O`: -4.05% (active); `C[C@@H]1C[C@H]2C(=O)O[C@@H](C)C(NC(=O)[C@H](Cc3cc(F)cc(F)c3)NC(=O)Nc3ccc(C4CC4)cc3F)C(=O)N3CCC[C@H]3C(=O)N3CCCC[C@H]3C(=O)N[C@@H](CO)C(=O)N2C1` (some centres not stated): -18.1% (active). Next, `Oc1c(Cl)cc(Cl)c2ccc(Cn3cc(-c4cccc(C(F)(F)F)c4)nn3)nc12`: 56.4%. In the case of `COc1cccc(-c2nc(-c3ccc(NC(=O)C(C)C)cc3)[nH]c2-c2ccnc(Br)c2)c1`, the growth was 26.4%. Next, `Cc1c2c(cc[n+]1Cc1ccccc1)c1ccc(OCC3CCCCC3)cc1n2CC1CCCCC1`: -86.6% (active); `Cc1ccc(S(=O)(=O)Nc2c(Br)cc(Br)cc2C(N)=O)cc1`: 102%; `CCCCCc1nc2c(c3c1CCCC3)CCCC2`: 75.5%.

Turning to `COC(=O)c1cc(C(=O)OC)cc([N+](=O)[O-])c1`, the growth is 107%.

For `Cc1c([C@H](C(Cl)Cl)[C@H](O)[C@H]2C[C@H](C)C(=O)O2)ccc2c1C(=O)[C@H]1[C@H]2C[C@@H](Br)[C@@]23O[C@@H](CO[C@H]2O)CC13C` (some centres not stated), the growth was 17.5%. In the case of `CN(C)CC1C(=O)O[C@H]2[C@H]1CC/C(COC(=O)c1cc3ccccc3[nH]1)=C\CC[C@@]1(C)O[C@@H]21` (some centres not stated) it was -59.8% (active).

In the case of `O=C1OCC2=C1C(c1cccc(Br)c1)c1cc3c(cc1N2CCO)CCC3` (configuration not stated), the growth was -3.99% (active). Next, `CCCCOc1nc2ccccc2cc1/C=C/c1cc(/C=C/c2cc3ccccc3nc2OCCCC)n(-c2ccccc2)n1`: 104%. Next, `CC(Nc1c(C#N)cnc2ccc(-c3cncc(O)c3)cc12)c1ccccc1` (configuration not stated): -37% (active); `OCC1C2C=CC(C2)C1CO` (configuration not stated): 98.4%. In the case of `COc1c(B(O)O)cc(C)cc1-c1nc2ccc3[nH]ncc3c2c2c1CCCC2` it was 28.2%; in that of `CCCc1cccc(CCC)c1NC(=O)Nc1cc(Cl)cc(Cl)c1`, 98.8%.

For `COc1cc(-c2ccc[nH]2)[nH]c1/C=C1\N=C(C)C(C(=O)NC(C)C)=C1C`, the growth is 44%. Next, `Cc1n(Cc2ccc3ccccc3n2)cc[n+]1Cc1ccc2ccccc2c1`: -23.5% (active).
